Screening results deposited in PubChem BioAssay by National Center for Advancing Translational Sciences (NCATS).
JMJD2A Tudor = inhibitors of human JMJD2A Tudor domain. hit rate 4.4% among 390,000. AlphaScreen JMJD2A-Tudor / H3K4me3 peptide binding. O75164. Potency, µM (series often up to 114 µM), for the others: top-dose activity change, negative = inhibition, most hits filed as inhibitors. AID 504339; note: % is set by controls: 0 for no effect and ±100 for the full control effect; nearly all actives have a fitted effect of over 50% in size
Target sequence (O75164 whole entry, looked up, the tested form may be a part): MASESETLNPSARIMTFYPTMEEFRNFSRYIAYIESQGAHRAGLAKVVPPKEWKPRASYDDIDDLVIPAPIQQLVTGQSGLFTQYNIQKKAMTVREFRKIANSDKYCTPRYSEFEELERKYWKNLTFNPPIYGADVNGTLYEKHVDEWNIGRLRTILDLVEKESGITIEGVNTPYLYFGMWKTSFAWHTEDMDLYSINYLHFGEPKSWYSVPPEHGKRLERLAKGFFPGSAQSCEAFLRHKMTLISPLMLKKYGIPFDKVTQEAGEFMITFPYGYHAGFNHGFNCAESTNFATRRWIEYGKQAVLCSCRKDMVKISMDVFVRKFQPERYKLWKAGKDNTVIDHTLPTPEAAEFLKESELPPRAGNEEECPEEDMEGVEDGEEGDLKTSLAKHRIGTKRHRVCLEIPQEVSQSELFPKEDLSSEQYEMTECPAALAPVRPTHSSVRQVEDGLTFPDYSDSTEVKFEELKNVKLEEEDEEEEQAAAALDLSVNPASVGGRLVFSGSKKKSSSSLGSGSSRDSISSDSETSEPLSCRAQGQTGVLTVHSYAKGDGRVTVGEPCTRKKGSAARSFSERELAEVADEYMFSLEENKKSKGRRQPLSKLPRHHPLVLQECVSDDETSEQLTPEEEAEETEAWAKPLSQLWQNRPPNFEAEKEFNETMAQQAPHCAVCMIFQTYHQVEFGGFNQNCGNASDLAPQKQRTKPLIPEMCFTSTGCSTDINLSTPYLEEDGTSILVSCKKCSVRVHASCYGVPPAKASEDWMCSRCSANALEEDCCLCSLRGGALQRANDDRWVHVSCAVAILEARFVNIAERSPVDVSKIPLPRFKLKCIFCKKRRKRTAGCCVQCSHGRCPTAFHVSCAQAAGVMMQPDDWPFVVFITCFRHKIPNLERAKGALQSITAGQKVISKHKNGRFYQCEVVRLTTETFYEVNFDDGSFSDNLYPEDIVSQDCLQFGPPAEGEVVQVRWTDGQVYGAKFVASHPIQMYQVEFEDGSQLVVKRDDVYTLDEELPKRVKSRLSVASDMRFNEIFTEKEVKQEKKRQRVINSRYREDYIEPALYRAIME
BAZ2B block = inhibitors of human BAZ2B bromodomain; Q9UIF8; AlphaScreen BAZ2B-H3K14Ac peptide displacement; Potency, µM (titrated, usually from 114 µM), without a hit: top-dose activity change, negative = inhibition, actives largely listed as inhibitors; hit rate 4.4% among 360,000; AID 504333; note: % is set by controls: 0 for no effect and ±100 for the full control effect; nearly all actives have a fitted effect of over 60% in size
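Multi-concentration screen (max 110 uM) measuring displacement of acetylated histone H3 peptide from BAZ2B by AlphaScreen, using 50 nM protein, 50 nM peptide and 10 ug/mL streptavidin donor plus Ni-chelate acceptor beads.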
PLK1 PBD inh = inhibitors of human PLK1 polo-box domain binding; Plk1 PBD binding of FITC phosphopeptide, fluorescence polarization; P53350; hit rate 2.8% among 360,000; Potency, µM, for the others: max response, negative = inhibition, hits mostly inhibitors; note: series mostly up to about 57 µM; % is set by controls: 0 for no effect and ±100 for the full control effect; nearly all actives have a fitted effect of over 65% in size
Sfp inh = blocks B. subtilis Sfp PPTase activity; Biochemical Sfp PPTase activity, qHTS; Potency, µM, for inactives: largest response in the series, negative = inhibition, most hits filed as inhibitors; hit rate 3.5% among 310,000; AID 1490;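 note: the enzyme is Sfp with the accession as filed and its product quenches rhodamine fluorescence; 0% = enzyme reaction without inhibitor and -100% = no enzyme wells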
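Sfp 15 nM + cpd, 15 min RT; start w/ rhodamine-CoA 5 uM, BHQ-2-YbbR 12.5 uM (final); 50 mM Hepes pH 7.6, 10 mM MgCl2, 0.01% NP-40, 0.01% BSA; read 525/598 nm at 0 and 30 min.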
G9a inh = inhibitors of human histone lysine methyltransferase G9a | hit rate 8.8% among 350,000 | G9a H3K9 monomethylation, AlphaScreen, 2 h | Q96KQ7 | Potency, µM (titrated, usually from 102 µM), for inactives: at the highest dose activity, negative = inhibition, usual class: inhibitors | AID 504332; note: % is set by controls: 0 for no effect and ±100 for the full control effect; nearly all actives have a fitted effect of over 75% in size
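AlphaScreen read-out: biotin-H3K9 peptide (500 nM) methylation by 20 nM enzyme with 20 uM SAM, 2 h at room temperature after 15 min compound preincubation; anti-monomethyl H3K9 antibody plus donor/acceptor beads, 10 min dark.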
HP1b binding inh = inhibitors of HP1-beta chromodomain binding to methylated histone tails; P83916; AlphaScreen HP1-beta / biotin-H3K9me3 peptide binding; Potency, µM (top dose mostly 114 µM), inactives show at the highest dose activity change, negative = inhibition, most hits filed as inhibitors; hit rate 0.56% among 390,000; note: nearly all actives have a fitted effect of over 70% in size
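Compound inhibition of the preformed complex between 50 nM HP1-beta and 50 nM biotinylated H3K9me3 peptide was read by AlphaScreen. Buffer was PBS pH 7.4 with 0.01% Tween-20. Incubations ran 30 min at room temperature, with 10 ug/mL donor/acceptor beads.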
Starred values were filed as active, the others as inactive; ? = inconclusive; nt = no result given; [ ] = dose if it differs, or a comment. An excerpt weighted towards active compounds, which were near 12% of everything screened. Calls come from the whole dose curve; as a rule, active = well fitted curve in the direction sought with a large enough effect; inconclusive = small, poorly fitted or top-dose-only effect, or another doubt; inactive = no such curve, though single readings can be large; an effect the other way counts as inactive or inconclusive. Potency is the fitted concentration of half-maximal effect.

SMILES	JMJD2A Tudor	BAZ2B block	PLK1 PBD inh	Sfp inh	G9a inh	HP1b binding inh
Cc1ccc(C(=O)c2c3ccccc3[n+]([O-])n2CCC(N)=O)cc1	-11.3%	1.7%	-9.6%	11.2%	25.9%	23.5%
COCCn1c(=S)[nH]c2cc(C(=O)N3CCc4ccccc4C3)ccc2c1=O	31.6µM*	-16.7%	?	10.8%	-9.5%[59 µM]	4.0%
Cc1cc2cc(CNS(=O)(=O)c3ccc4ccccc4c3)ccc2n1C	?	?	-13.0%	-23.5%	?	-6.4%
COc1ccc(CN2CCN(CCCc3ccccc3)C(CCO)C2)c(OC)c1 (stereo unspecified)	-22.6%	0.5%	-10.5%	-0.6%	11.6%	16.4%
CCOC(=O)c1c(CN(C)C)n(C)c2c(O)c(N=NC(N)=O)c3ccc(Br)cc3c12	35.5µM*	-2.0%	21.2µM*	7.2%	-11.5%	18.4%
O=C(CSc1nc2ccccc2[nH]1)NCc1ccccc1	-13.3%	3.8%	-4.8%	1.8%	16.6%	17.8%
COc1cccc(-c2nc(CS(=O)CC(=O)NCCCOC(C)C)c(C)o2)c1 (stereo unspecified)	-11.9%	9.6%	-5.1%	10.8%	44.7µM*	51.8%
COc1ccc(CNC(=O)C23CN(Cc4ccccc4)CC2C(c2ccc([N+](=O)[O-])cc2)=NO3)cc1 (stereo unspecified)	-27.1%	?	-8.5%	?	-23.3%[59 µM]	16.5%
O=C(NCCc1ccccc1)c1cc(=O)c2ccccc2o1	-5.6%	-4.5%	-6.7%	7.6%	nt	22.2%
COc1ccc2sc(N(Cc3cccnc3)C(=O)C3CCCCC3)nc2c1	-7.5%	-18.6%	nt	nt	3.3%[59 µM]	38.6%
C/C(=N\Nc1ccc(Cl)c(C(=O)O)c1)c1ccc2c(c1)OCO2	-14.0%	?	-16.1%	-15.4%	4.47µM*	37.5%
CCCCC[C@H](O)/C=C/[C@H]1OC(O)C[C@H](O)[C@@H]1C/C=C\CC(=O)O (stereo partly specified)	nt	nt	nt	0.7%	nt	nt
CN(CC(=O)Nc1cccc(F)c1)C(=O)c1ccc2c(c1)OCCO2	1.4%	-8.6%	-0.1%	nt	10µM*	35.2%
COc1cc2c(cc1OC)C1O[C@](CCCCN3C(=O)c4ccccc4C3=O)(C2)OC2=C1C(=O)CC(C)(C)C2	nt	?	nt	-14.1%	-125.7%[2.33 µM]	nt
O=C1NC(=O)/C(=C/c2ccc(N3CCOCC3)o2)N1	-9.7%	-2.5%	1.0%	31.6µM*	nt	14.6%
Cc1ccc2occ(CN3CCN(c4ccccc4)CC3)c(=O)c2c1	?	-29.8%	-10.7%	-10.0%	-5.1%[12.7 µM]	-9.2%
CCOc1cc(/C=C2/C(=O)N(c3ccccc3)N=C2C)ccc1OC(=O)c1cccs1	?	50.1µM*	2.12µM*	-18.1%	39.8µM*	-2.1%
CC(=O)c1ccc(NC(=S)NCC(c2ccco2)N2CCCC2)cc1 (stereo unspecified)	-22.3%	-23.0%	-9.5%	8.6%	50.1µM*	25.4%
Cc1ccc(NC(=O)c2ccc([N+](=O)[O-])o2)c(C)c1	-16.4%	-24.9%	-10.3%	20.8%	-28.6%	12.6%
Cn1cccc1Cc1nnc(SCC(=O)NCC2CCCO2)n1C (stereo unspecified)	-24.8%	2.7%	23.8µM*	-7.5%	4.2%	?
CN(C)c1cc(-c2ccc(Cl)cc2Cl)oc(=O)c1Cl	-9.0%	89.1µM*	-17.8%	?	nt	17.5%
CC1(C(=O)NS(=O)(=O)c2ccc(Cl)s2)CCN1C(=O)C1(c2ccc(Cl)cc2)CCC1 (stereo unspecified)	nt	nt	-10.1%	nt	nt	nt
CCOc1ccccc1C(=O)N[C@H](C(=O)OCC(=O)Nc1nnc(-c2ccccc2)o1)C(C)C	-16.6%	nt	-10.3%	nt	nt	-10.0%
C=CCn1c(N)c(C(=O)NCC2CCCO2)sc1=S (stereo unspecified)	4.6%[11.4 µM]	0.8%	29.9µM*	17.4%	0.7%[12.7 µM]	-21.1%
CC(C)(C)NC(=S)Nc1ccc(Br)cc1	-0.8%	2.1%	-0.3%	-9.9%	nt	32.5%
SMILES	JMJD2A Tudor	BAZ2B block	PLK1 PBD inh	Sfp inh	G9a inh	HP1b binding inh
Cc1cc(OCCOCCN(C)C)ccc1Cl	28.2µM*	?	-1.5%	-29.4%	?	?
C[C@@H]1CC=C[C@H]2[C@H]1C(=O)N(Cc1ccccc1)[C@H]2c1ccc(/C=C/c2ccccc2)cc1F	-14.0%	-12.1%	4.6%	-9.6%	28.1%[59 µM]	25.4%
CN(CC(=O)Nc1cccc(F)c1)C(=O)CSc1ccccc1	-20.7%	?	15µM*	nt	?	10.5%
CCOC(=O)C1CCN(Cc2cccc(Oc3ccccc3)c2)CC1	22.4µM*	56.2µM*	-1.1%	-23.6%	7.08µM*	-19.4%
CCc1ccc(NC(=O)[C@H](C)NC(=O)C2CCN(C(=O)[C@@H](N)C(C)C)CC2)cc1	-3.3%	-16.3%	-5.5%	13.5%	50.1µM*	33.5%
CCCn1c(SCC(=O)c2ccc3c(c2)OCCO3)n[nH]c1=O	-6.8%[57.1 µM]	nt	-15.9%	-18.9%	11.0%	45.0%
O=C1C=CC2=C3c4cc(O)c(O)cc4C[C@@]3(O)COC2=C1	nt	nt	nt	31.6µM*	nt	nt
COc1ccc(NC(=O)N2CC3(CCN(C(=O)c4cnccn4)CC3)C2)cc1	nt	nt	nt	-5.9%	-0.1%[12.7 µM]	nt
CCN(Cc1ccccc1)S(=O)(=O)c1ccc(C(=O)N(CCCN(C)C)c2nc3cc(OC)ccc3s2)cc1	?	?	1.1%	nt	44.7µM*	-11.2%
CCCCNC(=O)C1CCN(Cc2ccc(OCc3ccccc3)cc2)CC1	3.55µM*	?	-1.7%	6.0%	11.2µM*	?
Cc1cc(N/N=C/c2ccc(Cl)cc2Cl)nc(NCc2ccccc2)n1	-27.5%	?	2.3%	?	?	9.3%
COc1ccc(C(=O)NCC(=O)OCC(=O)c2ccc3c(c2)OCCO3)cc1	-18.9%	37.6%	-4.3%	2.3%	13.8%	8.4%
CCC(C)[C@H](NC(=O)NCCC1=CCCCC1)C(=O)O (stereo partly specified)	-8.8%[11.4 µM]	-1.0%	23.8µM*	16.7%	-9.7%[12.7 µM]	20.3%
CN(C)CC(C)(C)CNC(=O)C1CCN(Cc2ccccc2O)CC1	6.31µM*	56.2µM*	-0.7%	-19.3%	10µM*	?
Cc1ccc(NC(=O)CN(C)C(=O)CSc2ccccc2F)cc1	-6.8%	nt	21.2µM*	nt	nt	34.1%
Cc1cc(=O)[nH]c(SCC(=O)N2CCN(S(=O)(=O)c3ccccc3)C2)n1	-7.6%	-2.4%	1.9%	?	37.4%	39.4%
CC(C)NC(=O)c1cccc2c1-c1ccccc1C2=O	-5.1%	1.3%	-0.5%	14.4%	24.0%	17.9%
COC(=O)CN(C(=S)Nc1ccccc1)C1CC(=O)N(c2ccc(OC)cc2)C1=O (stereo unspecified)	-24.3%	-5.5%	-12.0%	1.7%	-1.7%[12.7 µM]	8.1%
